As a reminder, the AC50 is the midpoint of the concentration-response curve, whichever way the signal moves.

The structures appear in SMILES notation. Several values for one entry are separate records, joined by “and”; a condition that tells them apart may be missing. Identical values can stand only once. Records with an inconclusive call do not appear. Some structures have more than one record in an assay (separate samples or runs), and their calls can disagree. Activity calls are given as the source filed them. How the source made its calls, unless noted: active means hit-call score of the fitted dose curve at least 0.9, where 1 is the maximum; inactive means score below 0.9.

The nature of test [1]: IUF_NPC2a_radial_glia_migration_120hr: Leibniz Research Institute for Environmental Medicine (IUF) 120-hour Neural Progenitor Cell Migration Assay for Radial Glia Migration (NPC2a) (AID 2284298). In short, it runs like this: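 In this multiplexed test, fetal hNPC spheres migrate radially on poly-D-lysine/laminin in N2 medium (37C, 5% CO2, pH 7.2-7.6) under continuous compound exposure over five days. Migration is scored at 120 h from automated Hoechst nuclear imaging.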

A short description of test [2]: IUF_NPC2a_radial_glia_migration_72hr: Leibniz Research Institute for Environmental Medicine (IUF) 72-hour Neural Progenitor Cell Migration Assay for Radial Glia Migration (NPC2a) (AID 2284299). The gist of the method:
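Readout: mean of four manual brightfield measurements of radial glia migration distance (um) at 72 h. hNPC spheres (0.3 mm) exposed to 7 compound concentrations plus solvent control on PDL/laminin, 37C, 5% CO2; activity fitted relative to DMSO.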

Test [3] is described as follows: IUF_NPC2b_neuronal_migration_120hr: Leibniz Research Institute for Environmental Medicine (IUF) 120-hour Neural Progenitor Cell Migration Assay for Neuron Migration (NPC2b) (AID 2284300). In short, it runs like this: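 Neurons identified by TUBB3 immunostaining and Hoechst nuclei; migration distance measured automatically on fixed wells at 120 h, normalized to glia migration. Exposure spanned five days of differentiation in N2 medium, seven test concentrations.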

A short description of test [4]: IUF_NPC3_neuronal_differentiation_120hr: Leibniz Research Institute for Environmental Medicine (IUF) 120-hour Neuronal Differentiation Assay (NPC3) (AID 2284301). In short, it runs like this: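 Neuronal differentiation of primary human neural progenitors measured by high-content imaging: percent TUBB3+ of Hoechst+ nuclei within migrated area at 120 h, seven-point serial dilution plus solvent control, gain or loss relative to DMSO.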

Test [5] is described as follows: IUF_NPC4_neurite_length_120hr: Leibniz Research Institute for Environmental Medicine (IUF) 120-hour Neuronal Morphology Assay for Neurite Length (NPC4) (AID 2284302). The gist of the method:
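Neurons from differentiating human fetal neural progenitor spheres are scored for average neurite length after five days of compound exposure. Fitting uses DMSO as negative control.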

Test [6] can be described thus: IUF_NPC4_neurite_area_120hr: Leibniz Research Institute for Environmental Medicine (IUF) 120-hour Neuronal Morphology Assay for Neurite Area (NPC4) (AID 2284305; active means hit-call score of the fitted dose curve at least 0.9, where 1 is the maximum). The gist of the method:
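Endpoint at 120 h: automated imaging of TUBB3/Hoechst-stained differentiating human neural progenitor spheres, neurite area per neuron from skeletonization. DMSO solvent control, not above 0.1%, set the baseline; medium was half-replaced on day 3.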

A short description of test [7]: IUF_NPC2-5_cytotoxicity_72hr: Cytotoxicity Assessment at 72 hours in the Leibniz Research Institute for Environmental Medicine (IUF) Neural Progenitor Cell Migration and Differentiation Assay for Cytotoxicity (NPC2-5) (AID 2284306; active means hit-call score of the fitted dose curve at least 0.9, where 1 is the maximum;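 further: LDH release into supernatant measured by resorufin fluorescence marking membrane damage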). In short, it runs like this:
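Primary human neural progenitor spheres migrate and differentiate on laminin. Compound is present from the start of differentiation, with DMSO kept at or below 0.1%. At 72 h, supernatant LDH is quantified fluorometrically, with values fitted in the positive direction.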

The nature of test [8]: IUF_NPC2-5_cytotoxicity_120hr: Cytotoxicity Assessment at 120 hours in the Leibniz Research Institute for Environmental Medicine (IUF) Neural Progenitor Cell Migration and Differentiation Assay (NPC2-5) (AID 2284307; active means hit-call score of the fitted dose curve at least 0.9, where 1 is the maximum;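 on AC50: LDH released into supernatant as membrane damage marker via resorufin fluorescence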). The gist of the method:
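Fluorescence (RFU) from LDH-driven resazurin reduction in medium supernatants measured loss of membrane integrity after 120 h of compound exposure of differentiating primary human neural progenitor spheres on an extracellular matrix.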

The nature of test [9]: IUF_NPC5_oligodendrocyte_differentiation_120hr: Leibniz Research Institute for Environmental Medicine (IUF) 120-hour Oligodendrocyte Differentiation Assay (NPC5) (AID 2284304; active means hit-call score of the fitted dose curve at least 0.9, where 1 is the maximum;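 further: primary human fetal neural progenitor spheres plated to migrate and differentiate; share of O4-positive cells among Hoechst nuclei found by CNN image analysis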). In short, it runs like this: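 Human primary NPC neurospheres migrating and differentiating on laminin for 120 h under continuous compound exposure (serial dilution, solvent control). Endpoint: percent O4+ oligodendrocytes among Hoechst nuclei, detected by CNN image analysis, with DMSO as negative control.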

Read-out in the next test: CD69, CD69 (gene 969)
As to the kind of experiment: BSK_LPS_CD69: BioMAP Diversity Plus: LPS Assay for CD69 Biomarker Activity (AID 2284303). The following applies: primary human HUVEC with PBMC. The gist of the method:
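CD69 surface levels were read by ELISA after 24 h chemical treatment of an LPS-stimulated HUVEC plus PBMC co-culture; positive-direction fit against DMSO vehicle.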

On to `CCC(C)(C)C(=O)OC1=C(c2ccc(Cl)cc2Cl)C(=O)OC12CCCCC2`, for which the call in [1], in test [2], in test [3], in test [4], in [5] and in test [6] was inactive. The compound was classed as inactive in [7] and in test [8].
Take `CNC(=O)CSP(=S)(OC)OC`: the outcome in test [1], in test [2], in test [3], in test [4], in test [5] and in [9] was inactive. Besides, the result in [6], in test [7] and in test [8] was inactive.
`COP(=O)(OC)OC=C(Cl)Cl`: the AC50 in test [1] is 40 µM (active); in test [2], 59.7 µM (active); in test [3], 53.3 µM (active); in test [5] it was 13.5 µM (active); in [6] it was 13.3 µM (active); in test [8] it was 89 µM (active). In addition, in test [7], the compound was classed as inactive.
With `O=S(=O)(O)C(F)(F)C(F)(F)C(F)(F)C(F)(F)C(F)(F)C(F)(F)C(F)(F)C(F)(F)F`, the AC50 in test [1] is 79.3 µM (active) and 16 µM (active); in test [2] it was 68.6 µM (active); in test [4], 2.09 µM (active); in test [5] it was 0.362 µM (active); in [7], 79.3 µM (active); in [8], 62.4 µM (active). Besides, the outcome in [2] was “inactive”; in test [3], “inactive”; in test [4] it was “inactive”; in test [5] it was “inactive”; in the test with CD69, CD69 (gene 969), “inactive”; in [9], “inactive”. For the same compound, the outcome in test [8] was inactive.
Regarding `O=C(O)COc1ccc(Cl)cc1Cl`, the call in [1], in test [2], in [3], in test [4], in [5] and in test [7] was inactive. Moreover, the result in test [8] was inactive.
With `COP(=S)(OC)Oc1ccc([N+](=O)[O-])cc1`, the result in test [1], in test [2], in test [3], in [4], in test [5] and in test [9] was inactive. The result in [6], in test [7] and in test [8] was inactive.
In the case of `O=S1OCC2C(CO1)C1(Cl)C(Cl)=C(Cl)C2(Cl)C1(Cl)Cl` (configuration not stated), the half-maximal activity concentration (AC50) in test [1] is 13.1 µM (active); in test [9] it was 2.92 µM (active). For the same compound, the compound was called inactive in test [2], in test [3], in [4], in test [5], in test [6] and in test [7]. For the same compound, the outcome in [8] was inactive.
As to `CC(C)N(C(=O)COc1nnc(C(F)(F)F)s1)c1ccc(F)cc1`, the result in [1], in [2], in test [3], in [4], in test [5] and in test [9] was inactive. For the same compound, the outcome in [6] and in test [7] was inactive. Further, the AC50 in test [8] is 0.0343 µM (active).
Regarding `O=[N+]([O-])/N=C1\NCCN1Cc1ccc(Cl)nc1`, the call in test [1], in [2], in test [3], in test [4], in [5] and in test [9] was inactive. The call in test [6], in test [7] and in test [8] was inactive.
In the case of `CC[C@H](C)[C@H]1O[C@]2(C=C[C@@H]1C)C[C@@H]1C[C@@H](C/C=C(\C)[C@@H](O[C@H]3C[C@H](OC)[C@@H](O[C@H]4C[C@H](OC)[C@@H](O)[C@H](C)O4)[C@H](C)O3)[C@@H](C)/C=C/C=C3\CO[C@@H]4[C@H](O)C(C)=C[C@@H](C(=O)O1)[C@]34O)O2` (tested in a mixture with another compound), the AC50 in test [1] was 3.4 µM (active); in test [2], 7.19 µM (active); in test [5] it was 7.61 µM (active); in test [9], 0.444 µM (active); in test [7], 7.55 µM (active); in [8], 6.89 µM (active). Also, the call in [3] and in test [6] was inactive.
Consider `CC1(c2ccc(Oc3ccccc3)cc2)OC(=O)N(Nc2ccccc2)C1=O` (configuration not stated), for which the AC50 in test [1] was 5 µM (active); in test [9], 1.61 µM (active). The compound was called inactive in test [2], in test [3], in [4], in test [5], in test [6] and in [7]. Moreover, the compound was called inactive in test [8].
For the compound `O=C(O)C(F)(F)C(F)(F)C(F)(F)C(F)(F)C(F)(F)C(F)(F)C(F)(F)F`, the outcome in [1] was “inactive”; in test [2] it was “inactive”; in test [3] it was “inactive”; in [4] it was “inactive”; in test [5], “inactive”; with CD69, CD69 (gene 969), “inactive”. The outcome in test [9], in [6], in test [7] and in test [8] was inactive. Besides, the AC50 with CD69, CD69 (gene 969) is 220 nM (active) and 30 µM (active).
Turning to `CC1(C)C(C=C(Cl)Cl)C1C(=O)OC(C#N)c1ccc(F)c(Oc2ccccc2)c1` (configuration not stated), the compound was classed as inactive in test [1], in test [2], in [3], in test [4], in test [5] and in [6]. The call in [7] and in [8] was inactive. Besides, the AC50 in test [9] was 0.227 µM (active).

The values above are taken from PubChem BioAssay (EPA / NIEHS).
